Screening results deposited in PubChem BioAssay by National Center for Advancing Translational Sciences (NCATS).
An excerpt weighted towards active compounds, which were near 10% of everything screened.
G9a block: blocks human histone lysine methyltransferase G9a; Q96KQ7; G9a H3K9 monomethylation, AlphaScreen, 2 h; Potency, µM (titrated, usually from 102 µM), for the others: top-dose activity, negative = inhibition, actives largely listed as inhibitors; actives 8.8% (n = 350,000); further: potency means the concentration at half of the fitted maximal effect; nearly all actives have a fitted effect of over 75% in size
Target sequence (Q96KQ7 913-1193 limits assumed): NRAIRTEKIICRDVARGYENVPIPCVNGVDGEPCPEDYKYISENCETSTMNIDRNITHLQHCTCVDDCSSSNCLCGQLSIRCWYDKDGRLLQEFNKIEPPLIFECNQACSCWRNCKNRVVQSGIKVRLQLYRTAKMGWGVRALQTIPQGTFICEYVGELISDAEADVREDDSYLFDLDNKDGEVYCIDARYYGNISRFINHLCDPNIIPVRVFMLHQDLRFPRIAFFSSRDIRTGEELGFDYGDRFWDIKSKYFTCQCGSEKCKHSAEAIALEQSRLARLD
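Quantitative HTS format: methyltransferase activity on a biotin-tagged H3K9 peptide is measured by AlphaScreen, using a rabbit anti-monomethyl-H3K9 antibody with streptavidin donor and anti-IgG acceptor beads. Final levels are 20 nM enzyme, 500 nM peptide, 20 uM SAM; 2 h RT.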
PLK1 PBD inh: inhibitors of human PLK1 polo-box domain binding; Potency, µM, without a hit: max response, negative = inhibition, hits mostly inhibitors; Plk1 PBD binding of FITC phosphopeptide, fluorescence polarization; AID 720504; actives 2.8% (n = 360,000); further: potency means the concentration at half of the fitted maximal effect; series mostly up to about 57 µM; nearly all actives have a fitted effect of over 65% in size
MmCpn inh: inhibitors of Methanococcus maripaludis chaperonin TRiC (MmCpn); purified Mm-Cpn ATPase, ADP Transcreener TR-FRET; Potency, µM (titrated, usually from 76.9 µM), inactives show top-dose activity, negative = inhibition, actives largely listed as inhibitors; actives 0.031% (n = 330,000); AID 504842; further: potency means the concentration at half of the fitted maximal effect; nearly all actives have a fitted effect of over 80% in size
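Reaction buffer contained 30 mM Tris pH 7.4, 100 mM KCl, 5 mM MgCl2 and 1 mM DTT. Mm-CPN (25 nM final) hydrolysed 10 uM ATP over 30 min at 37°C; ADP was read by HTRF.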
CCT chaperon mod: changes cytosolic chaperonin activity; purified chaperonin ATPase assay, HTRF ADP detection, 30 min; activity change, % (test concentration not listed), hits read low; AID 651819; actives 0.3% (n = 360,000); in the data active means activity change below about -30%
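Nucleotide hydrolysis assay: TRiC at 20–40 nM final (set by batch activity) with 10 uM ATP, 30 min at 37 °C, in presence of 76 uM compound. Detection by competitive ADP HTRF, 30 min ambient.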
VDR inh: inhibitors of human vitamin D receptor. P11473. VDR-SRC2-3 peptide fluorescence polarization, 2 h. actives 0.93% (n = 400,000). Potency, µM, for the others: max response, negative = inhibition, usual class: inhibitors. AID 504847; further: potency means the concentration at half of the fitted maximal effect
Target sequence (P11473 whole entry, looked up): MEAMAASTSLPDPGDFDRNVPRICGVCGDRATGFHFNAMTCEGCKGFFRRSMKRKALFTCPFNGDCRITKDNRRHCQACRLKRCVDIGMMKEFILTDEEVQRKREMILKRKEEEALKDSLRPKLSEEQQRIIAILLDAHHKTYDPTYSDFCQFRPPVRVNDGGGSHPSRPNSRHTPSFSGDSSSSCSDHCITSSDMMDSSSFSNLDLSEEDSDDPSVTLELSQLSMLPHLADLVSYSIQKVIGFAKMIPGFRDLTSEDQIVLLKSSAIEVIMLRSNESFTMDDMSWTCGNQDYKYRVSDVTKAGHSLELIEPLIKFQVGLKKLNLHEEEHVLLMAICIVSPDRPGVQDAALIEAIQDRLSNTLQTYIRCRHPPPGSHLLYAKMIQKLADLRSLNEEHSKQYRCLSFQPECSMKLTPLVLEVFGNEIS
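Measured by FP: displacement of SRC2-3 coactivator peptide from VDR by library compounds, following a two-hour ambient incubation.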
Sfp inh: blocks B. subtilis Sfp PPTase activity; Q9F4F7; Biochemical Sfp PPTase activity, qHTS; Potency, µM, without a hit: largest response in the series, negative = inhibition, hits mostly inhibitors; actives 3.5% (n = 310,000);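 further: the enzyme is Sfp with the accession as filed and its product quenches rhodamine fluorescence; potency means the concentration at half of the fitted maximal effect; 0% = enzyme reaction without inhibitor and -100% = no enzyme wells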
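Buffer: 50 mM Hepes-Na pH 7.6, 10 mM MgCl2, 0.01% Nonidet P-40, 0.01% BSA. Enzyme 15 nM, pre-exposed to compound 15 min; substrates then added and fluorescence change tracked over 30 min.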
Active calls of the source: *; ? = inconclusive; · = not tested or not shown; [ ] = remark or other dose. Unless noted, the call rests on the fitted dose curve; in most records, active means well fitted curve in the direction sought with a large enough effect; inconclusive means small, poorly fitted or top-dose-only effect, or another doubt; inactive means no such curve, though single readings can be large; an effect the other way counts as inactive or inconclusive. Unless noted, on the % scale 0 is the no-effect control and ±100 the full control effect.

SMILES	G9a block	PLK1 PBD inh	MmCpn inh	CCT chaperon mod	VDR inh	Sfp inh
CCOc1ccccc1NC(=O)/C=C/c1ccccc1[N+](=O)[O-]	?	-15%	-4%	-1	-6%	-9%
Cc1ccc(NC(=O)c2cc(S(=O)(=O)N3CCCC(C)C3)cn2C)c(Br)c1 (stereo unspecified)	1%[59 µM]	·	·	·	-3%	·
CC(C)c1cccc(C(C)C)c1NC(=O)CNCc1ccccc1F	7.9µM*	-14%	-1%	0	6%	45µM*
COc1ccc(C(=S)N2CCNCC2)cc1	2%[59 µM]	-2%	-1%	-2	-2%	9%
CCOc1cccc(=O)c2c(C)n(C)c(C)c12	-13%[59 µM]	-15%	-4%	-1	13%	-12%
CN(C)CCCNS(=O)(=O)c1ccc(N2CCN(Cc3ccc4c(c3)OCO4)CC2)c([N+](=O)[O-])c1	10µM*	-19%	-1%	0	-21%	71µM*
CCc1ccccc1NC(=O)C1=C(C)C(=O)OC12CCCCCC2	7%[59 µM]	·	·	·	-3%	·
COc1ccccc1NS(=O)(=O)c1cc(NC(=O)CCNC(C)=O)ccc1N1CCCCC1	4%[0.501 µM]	-22%	1%	-2	-8%	·
Cc1[nH]c(=O)[nH]c(=O)c1S(=O)(=O)Nc1cccc(Cl)c1C	0%[59 µM]	·	·	·	-12%	·
CSc1nsc(SCC(=O)NCc2ccccc2)n1	40µM*	-23%	-4%	1	-9%	16%
O=C(Nc1ccc(C(=O)OCc2cc(=O)n3c4c(sc3n2)CCCC4)cc1)c1cccc(F)c1	8%[59 µM]	·	·	·	-3%	·
COc1ccc(C(=O)NC(=S)N2CCCc3ccccc32)cc1OC	?	-29%	0%	0	-3%	?
COc1ccc2nc(N3C(=O)C(O)=C(C(=O)c4ccco4)C3c3ccc(OC)c(OC)c3)sc2c1 (stereo unspecified)	·	-13%	·	-1	·	·
COC(=O)CCC(=O)Nc1cccc2c(NC(=O)CCC(=O)OC)cccc12	-13%[12.7 µM]	-22%	3%	2	9%	15%
COc1ccc(OC)c(NC(=O)CSc2nnc(-c3ccco3)n2-c2ccc(C(=O)O)cc2)c1	?	-12%	-1%	1	5%	56µM*
CCOc1ccccc1NC(=O)CSc1nc2c([nH]c3ccccc32)c(=O)n1-c1ccccc1	-1%[59 µM]	·	·	·	10%	·
Clc1cccc2c1Sc1ccccc1CC2N1CCNCC1 (stereo unspecified)	?	-9%	0%	1	-6%	56µM*
NC(=O)[C@@H]1CCOc2c(F)cc([N+](=O)[O-])cc2C(=O)N[C@@H](CO)C(=O)NCC(=O)N1	?	-17%	0%	-1	13%	4%
COc1ccc(NC(=O)C2CCCN2c2ccc(OC)c(OC)c2)cc1OC (stereo unspecified)	71µM*	-7%	-1%	-1	-5%	-2%
CSc1ccc(CCNS(=O)(=O)c2c(C)[nH]c(C)c2C(=O)N2CCCCC2)cc1	-2%[59 µM]	-5%	1%	0	12%	10%
c1ccc(-n2ncc3c(NCCN4CCOCC4)ncnc32)cc1	10%	-4%	1%	0	20%	11%
O=S(=O)(N/N=C\c1ccc(-c2ccccc2Cl)o1)c1ccccc1	7.9µM*	-26%	-2%	-1	-10%	45µM*
Cc1[nH]c(-c2ccc(F)cc2)cc1C(=O)N1CCN(c2ccccc2F)CC1	71µM*	3%	0%	-2	-17%	-2%
Cc1cc(=O)n(CC(=O)N2CCCc3ccccc32)c2c1c(C)nn2-c1cccc(F)c1	12%[59 µM]	·	·	·	4%	·
O=C(CSc1nnc(-c2cccs2)o1)NCC1CN(Cc2ccccc2)CCO1 (stereo unspecified)	3.5µM*	-6%	-2%	0	-3%	14%
SMILES	G9a block	PLK1 PBD inh	MmCpn inh	CCT chaperon mod	VDR inh	Sfp inh
S=c1[nH]nc(-c2ccncc2)n1/N=C/c1ccccc1	1.3µM*	-11%	0%	0	13%	-7%
Cc1cccc(N2C(=O)C(CC(=O)Nc3ccccc3)N(C3CCCCC3)C2=O)c1 (stereo unspecified)	-4%[59 µM]	·	·	·	-22%	·
C=CCOc1ccc(CNc2ccc(NC(=O)CC(C)C)cc2)cc1OC	71µM*	3%	-3%	1	11%	-5%
O=C(c1ccc(NC2=NC3CS(=O)(=O)CC3S2)cc1)N1CCN(c2ccccc2)CC1 (stereo unspecified)	·	-9%	1%	-3	5%	-1%
CN(C)C(=O)c1ccc(-c2cc(NCc3ccccc3)ncn2)cc1	-7%[0.501 µM]	·	·	·	?	27%
COC(=O)[C@H]1[C@H]2C[C@@H]3c4[nH]c5ccccc5c4CCN3C[C@H]2C[C@@H](OC(=O)c2cc(OC)c(OC)c(OC)c2)[C@@H]1OC	?	·	·	·	35µM*	29%
CCN(CC)C(=O)c1sc(N)c(C(=O)OC(C)C)c1C	11µM*	?	1%	-2	-14%	-2%
CCCCCC(O)(CCN1CCCCC1)c1ccc(OCC)cc1 (stereo unspecified)	15%[59 µM]	17µM*	-10%	0	?	-13%
O=C(NCc1cccs1)c1cccnc1SCCS(=O)(=O)c1ccc(C(F)(F)F)cn1	16µM*	-7%	-1%	-1	-15%	-2%
CCOCCCNC(=O)C(NC(=O)c1ccccn1)c1ccc(C)cc1 (stereo unspecified)	?	-1%	1%	-1	-15%	-4%
NC(CCC(=O)NC(CCSC(CC(=O)O)C(=O)O)C(=O)NCC(=O)O)C(=O)O (stereo unspecified)	·	·	·	·	9%	-24%
O=C(CSc1nc2ccccc2n1CCc1ccccc1)c1ccc(O)c(O)c1	·	?	1%	-3	-20%	50µM*
O=C(O)CCN1C(=O)C2C3CC(C2C1=O)C1C(c2ccccc2)c2sc(=O)n(-c4ccccc4)c2SC31 (stereo unspecified)	45µM*	42µM*	0%	1	?	?
CN(C)CC/C=C1\c2cc(F)ccc2CSc2ccccc21	-19%[59 µM]	-7%	2%	2	8%	79µM*
Cc1[nH]c2ccc(C(=O)OC(C)C(=O)N(C)C3CCCCC3)cc2c1C (stereo unspecified)	45µM*	-7%	1%	-8	-5%	·
COc1ccc(N2CCN(CC(=O)Nc3nc4c(s3)CC(C)CC4)CC2)cc1 (stereo unspecified)	10µM*	-2%	2%	1	4%	-11%
Cc1ccc(S(=O)(=O)Nc2cccc(-c3ccc(N4CCCCCC4)nn3)c2)c(C)c1	18%[0.501 µM]	27µM*	-8%	0	?	5%
COc1ccc(CCNC(=O)CSc2nnc(-c3ccc(C)cc3)c(-c3ccc(C)cc3)n2)cc1OC	?	·	·	·	10%	·
CCSc1nnc2c(n1)OC1(CCCC1)Nc1ccccc1-2	35µM*	0%	1%	-5	-9%	2%
O=C(O)CCCCCNS(=O)(=O)c1ccc2c3c(cccc13)C(=O)N2	79µM*	-10%	-1%	2	-21%	-1%
CN(N)c1nc2ccccc2nc1C(F)(F)F	-4%	21µM*	-4%	-1	-25%	6%
Oc1ccc(Nc2nc(NCC3CCCO3)c3ccccc3n2)cc1 (stereo unspecified)	50µM*	5%	-5%	1	-18%	-14%
Cc1ccc(S(=O)(=O)NCCC(=O)Nc2nnc(C)s2)cc1	6%[59 µM]	-7%	·	-1	-5%	1%
Cc1cc(C)n(CC(O)Cn2c3ccc(Br)cc3c3cc(Br)ccc32)c(=O)n1 (stereo unspecified)	79µM*	-8%	-18%	-6	9%	-25%
